Hit rate of the full screen: of about 310,000 compounds, about 1,000 (0.32%) were called active. A selection follows. Results with a measured potency or affinity are listed apart. Values without a mark were called inactive. How the calls were made is not given here.

The experiment is described as follows: Inhibition of PhoP regulon, Salmonella typhi GFP reporter cells, confirmation, 4 h (AID 1850).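 Further: 0% = induced wells with vehicle and 100% = uninduced wells.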 As to conditions: Salmonella Typhi PhoP-promoter GFP reporter, fluorescence, at 50 µM, active compounds read high.
With `Cc1ccccc1OCC(=O)Nc1nc2ccccc2[nH]1`, the inhibition was 9.79%.

In the case of `COc1cccc(CN2CCNC(=O)C2CC(=O)N2CCOc3ccccc3C2)c1OC` (stereo not given), the inhibition was -0.13%.

Turning to `O=c1cc(-c2ccccc2)nc(SCCOc2ccccc2Cl)[nH]1`, the inhibition was 3.72%.

For `Cc1ccc(C(=O)Nc2cccnc2)cc1S(=O)(=O)N1CCCC1`, the inhibition was -5.54%.

With `O=c1[nH]c(=S)[nH]c(O)c1N=Nc1ccc2c(c1)OCO2`, the inhibition was -4.29%.

With `Cc1ccc(Cl)cc1N1CCN(C(=O)Cc2ccc(-n3c(=O)[nH]c4ccsc4c3=O)cc2)CC1`, the inhibition was 2.93%.

As for `O=C1Nc2ccccc2/C1=C/c1ccccc1F`, the inhibition is -2.26%.

In the case of `O=C(c1nc2ccccn2c1CN1CCN(c2ccccc2O)CC1)N1CCCC1`, the inhibition is -2.41%.

With `OC(C#CCN1CCCCC1)c1ccccc1` (stereo not given), the inhibition was -17.1%.

Consider `Cc1ccc(NC(=O)CSc2ncccc2C(=O)Oc2cccc([N+](=O)[O-])c2)cc1Cl`, for which the inhibition is -7.7%.

`CCOc1ccc(S(=O)(=O)NCCC(=O)NCc2cccnc2)cc1`: the inhibition was 9.15%.

Take `C#CCOCCOCCOCCNc1nc(N2CCN(C(=O)CCCCCCCCCCNC(=O)[C@@H](CCC(=O)O)n3cc(CCCCCN)nn3)CC2)nc(N2CCN(C(=O)CCCCCCCCCCNC(=O)[C@H]([C@@H](C)CC)n3cc(CCCCCN)nn3)CC2)n1`: the inhibition was -8.02%.

On to `C#CCOCCOCCOCCNc1nc(N2CCN(C(=O)CCCCCCCCCCNC(=O)[C@H](CCCCN)n3cc(CCO)nn3)CC2)nc(N2CCN(C(=O)CCCCCCCCCCNC(=O)[C@@H]([C@H](C)O)n3cc(C)nn3)CC2)n1`, for which the inhibition is -15.8%.

`C#CCOCCOCCOCCNc1nc(N2CCN(C(=O)CCCCCCCCCCNC(=O)[C@H]([C@@H](C)CC)n3cc(CCCCCN)nn3)CC2)nc(N2CCN(C(=O)CCCCCCCCCCNC(=O)[C@@H]([C@H](C)O)n3cc(C)nn3)CC2)n1`: the inhibition is 60.5%.

As for `C#CCOCCOCCOCCNc1nc(N2CCN(C(=O)CCCCCCCCCCNC(=O)[C@H]([C@@H](C)CC)n3cc(CCCCCN)nn3)CC2)nc(N2CCN(C(=O)CCCCCCCCCCNC(=O)[C@H](CCCCN)n3cc(CCCC(=O)O)nn3)CC2)n1`, the inhibition is -21.1%.

Consider `CCC(Oc1ccc(C)cc1)C(=O)Nc1ccc2c(c1)n(C)c(=O)n2C` (stereo not given), for which the inhibition was -3.92%.

Take `CCNC(=O)CC1SC(=Nc2cccc3ccccc23)N(C)C1=O` (stereo not given): the inhibition is -5.94%.

As to `CCN(CC(=O)NC(=O)Nc1ccccc1F)Cc1ccccc1`, the inhibition was -3.48%.

Consider `CCN1CCN(C(=O)CCCn2c(C)c3cnn(-c4ccccc4)c(=O)c3c2C)CC1`, for which the inhibition was -6.37%.

As to `O=C(CN(CCO)c1ccccc1)Nc1ccc(Cl)c(S(=O)(=O)N2CCOCC2)c1`, the inhibition was -1.19%.

For `Clc1ccc2[nH]c3c(NCC4CCCO4)ncnc3c2c1` (stereo not given), the inhibition is -14%.

For `Cc1ccc2[nH]c3c(NCc4ccccc4)ncnc3c2c1`, the inhibition is -1.37%.

With `Clc1ccc2[nH]c3c(NCCN4CCOCC4)ncnc3c2c1`, the inhibition was 0.11%.

In the case of `C=CCNc1ncnc2c1[nH]c1ccccc12`, the inhibition was -0.69%.

As to `CCCNC(=O)c1oc2ccc3c(c2c1C)C=CC(C)(C)O3`, the inhibition was -5.94%.

In the case of `Cc1nc2ccccn2c1C(=O)NNC(=S)Nc1ccc(Cl)cc1`, the inhibition was 0.64%.

On to `COc1ccc(C[C@H]2CN3C(=NC[C@H]3Cc3ccccc3)N2CCNC(=O)c2ccc(C)c(Br)c2)cc1`, for which the inhibition was 26.2%.

`Cc1ccc(C(=O)NCCN2C3=NC[C@H](Cc4ccc(O)cc4)N3C[C@H]2Cc2ccc(O)cc2)cc1Br`: the inhibition was 12.4%.

Take `O=C(Nc1ccnn1C1CCN(C/C=C/c2ccccc2)CC1)C1CCCC1`: the inhibition is -2.03%.

As for `COC(=O)C1=NN(c2ccc(C)cc2)C2(S1)SC(C(C)=O)=C(C)N2c1ccccc1` (stereo not given), the inhibition is -16.3%.

Consider `COc1ccc(CCNCC(O)COc2ccc(Cl)cc2)cc1OC` (stereo not given), for which the inhibition was 5.92%.

Regarding `Cc1cc(Cl)ccc1OCC(O)CNCCc1ccc(S(N)(=O)=O)cc1` (stereo not given), the inhibition is -14.1%.

Turning to `CC(=O)c1cccc(OCC(O)CNCCc2ccc(Cl)cc2)c1` (stereo not given), the inhibition is 4.73%.

On to `COc1ccc(NCC(O)COc2ccc(C(C)(C)C)cc2)cc1` (stereo not given), for which the inhibition was 10.5%.

For the compound `OC(CNCc1ccc(Cl)cc1)COc1ccccc1` (stereo not given), the inhibition is 11.1%.

In the case of `OC(CNCc1ccccc1)COc1ccccc1` (stereo not given), the inhibition was 18.5%.

In the case of `OC(CNCCC(c1ccccc1)c1ccccc1)COc1ccccc1` (stereo not given), the inhibition is -4.1%.

As to `CC(C)(C)NCC(O)COc1ccc(Br)cc1` (stereo not given), the inhibition was -6.26%.

For the compound `CC1=NN(C(=O)c2c(Br)cnn2C)C(O)(C(F)(F)F)C1` (stereo not given), the inhibition is 14.8%.

Turning to `CC(C)(C)c1ccc(C(=O)NNC(=S)NC(=O)c2cccnc2)cc1`, the inhibition was 7.73%.

As for `CCn1c(SCC(=O)Nc2oc(C)c3c(C)n[nH]c(=O)c23)nc2sc(C)c(C)c2c1=O`, the inhibition is -1.81%.

`CCOc1ccc(NC(=O)C2CCCN(S(=O)(=O)c3ccc4[nH]c(=O)ccc4c3)C2)cc1` (stereo not given): the inhibition is 4.78%.

With `COc1ccc(NC2c3ccccc3C(=O)N2c2ccccn2)cc1` (stereo not given), the inhibition was 0.4%.

On to `COc1ccc(C(C)=O)cc1CSc1nnc(Nc2ccc(C)cc2)s1`, for which the inhibition was 7.09%.

In the case of `Cc1nn2c(-c3cccnc3)ccnc2c1-c1ccccc1`, the inhibition was -4.51%.

As for `COc1ccc(N2C(=O)CC(C#N)=C2N)cc1`, the inhibition is 17.1%.

For `COc1ccc(-n2nc(C)c3c(=O)c4c([nH]c32)CCCC4)cc1`, the inhibition is 7.61%.

As to `Cc1cccc(NC(=O)CN2C(=O)C(C)Oc3ccccc32)n1` (stereo not given), the inhibition is -5.84%.

Regarding `CN1C(=O)Cc2cc(S(=O)(=O)N3CCN(c4ccc(Cl)cc4)CC3)ccc21`, the inhibition was 3.82%.

Consider `C=CCc1c(C)nc(C)nc1N/N=C/c1ccccc1O`, for which the inhibition is -9.46%.

With `COc1ccc(OCCCC(=O)OC(C)C(=O)Nc2cccc(C(C)=O)c2)cc1` (stereo not given), the inhibition is 15.1%.

For the compound `O=C(Cn1cc([N+](=O)[O-])ccc1=O)NCc1ccc(Cl)cc1Cl`, the inhibition was -7.2%.

In the case of `COC(=O)c1ccc(CNCC(O)COc2ccc(-c3ccccc3)cc2)cc1` (stereo not given), the inhibition was 10.8%.

With `CC(C)N(CCNCC(O)COc1ccc(C(C)(C)c2ccccc2)cc1)C(C)C` (stereo not given), the inhibition was -17.3%.

Consider `COc1ccc(OC)c(-n2nnnc2SCC(=O)NCc2ccc3c(c2)OCO3)c1`, for which the inhibition is 0.94%.

On to `c1ccc2c(c1)[nH]c1cnccc12`, for which the inhibition is 7.53%.

Regarding `c1ccc2c(c1)[nH]c1ccncc12`, the inhibition was -9.87%.

With `COc1ccc2[nH]c3c(=S)nc[nH]c3c2c1`, the inhibition is 3.32%.

Turning to `COc1ccc2[nH]c3c(Cl)ncnc3c2c1`, the inhibition is 1.3%.

For the compound `COc1cc(NC(=O)CSc2nnc(-c3ccncc3)n2C2CCCCC2)ccc1NC(=O)c1ccco1`, the inhibition was -17.8%.

Regarding `Cc1cc(C)c(S(=O)(=O)N2CCC(C(N)=O)CC2)cc1C`, the inhibition is 16.3%.

With `COc1ccc(-c2sc(Nc3ccc(F)c(F)c3F)nc2CCC(=O)NN)cc1`, the inhibition is 4.23%.

For the compound `CS(=O)(=O)N1N=C(c2ccco2)CC1c1ccccc1` (stereo not given), the inhibition was -3.63%.

As for `NC(=O)C1CCN(C(=O)/C=C/c2cc(Br)ccc2F)CC1`, the inhibition was -0.48%.

`CCOC(=O)CNC(=S)NN(C)C`: the inhibition was 10.8%.

`CC(C)(C)OC(=O)N[C@@H](Cc1ccccc1)C(=O)N1CCC(C(=O)N[C@@H](CCC(N)=O)C(=O)O)CC1`: the inhibition was -2.12%.

Consider `CCOc1ccc(CCNC(=O)c2cc(=O)[nH]c3ccc(S(=O)(=O)N(CC)CC)cc23)cc1OCC`, for which the inhibition was -9.13%.

Consider `O=C1C(=O)c2cccc3cccc1c23`, for which the inhibition is -2.11%.

As for `O=C1C=C(O)c2cccc3cccc1c23`, the inhibition is -13.1%.

In the case of `CCOc1cc(N2CCOCC2)c(OCC)cc1NC(=O)CC12CC3CC(CC(C3)C1)C2`, the inhibition was -0.45%.

On to `COc1ccccc1Nc1nc(Cl)nc(NC(C)(C)C)n1`, for which the inhibition is -9.98%.

With `Clc1ccc(-c2nc(Cc3ccccc3)no2)cc1`, the inhibition is 11.6%.

With `OCCNCc1cc(Br)ccc1OCc1ccc(F)cc1`, the inhibition was 10.4%.

In the case of `OCCNCc1cc(Br)ccc1OCc1ccccc1`, the inhibition is -2.3%.

With `CCSP1(=S)N=C(N2CCOCC2)C(C#N)=C2CCCN21` (stereo not given), the inhibition is -5.06%.

As for `Cc1cccc(NCC(=O)N/N=C\c2cccn2C)c1`, the inhibition was -0.18%.

Turning to `O=C(NC(=S)NNC(=O)c1cc2ccccc2cc1O)c1ccco1`, the inhibition was -70.1%.

With `O=C(Nc1ccc(NC(=O)c2cccs2)cc1)c1ccc(Br)o1`, the inhibition was 3.54%.

As for `O=C(NC(=S)NNC(=O)c1ccccc1O)c1cccs1`, the inhibition was 7.92%.

`O=C(NNC(=O)c1cccs1)c1ccco1`: the inhibition was 0.32%.

Consider `O=C(NNC(=O)c1cccs1)c1ccc(Br)o1`, for which the inhibition is -19.9%.

Take `O=C(NC(=S)Nc1ccc(NC(=O)c2cccs2)cc1)c1ccco1`: the inhibition was -1.46%.

In the case of `COc1ccc(C(=O)NNC(=S)NC(=O)/C=C/c2cccs2)cc1`, the inhibition was 12%.

In the case of `O=C(NNC(=O)c1ccccc1O)c1ccco1`, the inhibition was 14.9%.

As for `Cc1ccc(-c2nnn(CC(=O)Nc3ccccc3N3CCOCC3)n2)cc1`, the inhibition was -3.19%.

As to `COC(=O)C(O)(c1ccc(N(C)C(=O)OC(C)C)cc1)C(F)(F)F` (stereo not given), the inhibition is 0.83%.

In the case of `CCOc1ccc(S(=O)(=O)N(C)c2ccc(OCC(=O)NC3=NCCS3)cc2)cc1`, the inhibition was -20.3%.

On to `O=C(Nc1cccnc1Cl)c1cc(-c2ccc(F)cc2)on1`, for which the inhibition was 5.5%.

Turning to `CCN(CCn1cccn1)C(=O)c1cc(COc2ccc(F)c(F)c2)on1`, the inhibition was 6.34%.

`CCOC(=O)c1nc2c(=O)n(C)c(=O)n(C)c2n(C)c1=O`: the inhibition is 2.99%.

(Values after PubChem BioAssay AID1850 (Southern Research Specialized Biocontainment Screening …, 2009).)
